From PubChem BioAssay AID1347426 (Functional Genomics Laboratory (NCATS/FGL), 2020) come the findings set out here.

About 1,400 (4.5%) of roughly 31,000 sequences were called active. The entries come from a sample that favours actives as a whole. Values without a mark were called inactive.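 Rule for the calls: active = median seed-adjusted z-score above 1 or below -1; inactive = the rest.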

This assay can be described thus: Novel Modifiers of Survival Motor Neuron (SMN) Protein: Gene Identification via Genome-wide siRNA Screen.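 Note: luminescence tracks full-length SMN protein made from the SMN2 reporter.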 Conditions: HEK293T SMN2-luciferase reporter, siRNA knockdown, 72 h; actives lie on both sides. Put shortly: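 HEK293T cells stably expressing an SMN2 splicing/cDNA-luciferase reporter were reverse-transfected with a druggable-genome siRNA library and read by luminescence at 72 hours; hits defined by MAD score above 1.0 or below -1.0.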
AGAAGUCUGUUGCUAUGCATT against GNB5: the median seed-adjusted z-score is -0.535.
Regarding GGUAAACGCAAAGCACUGATT against MAP2K4, the median seed-adjusted z-score is -0.366.
The same measure for CGGCAACUUCAAUAACAGUTT against LPHN1: -1.03 (active); for GGAAGAAAGUAUAAUAGAATT against MAFG: 0; for AGGUCAACACGGAGCUCAATT against CHRM1: 1.1 (active).
As for CACAGUGUUUGAGAACUAUTT against RHOA, the figure is -0.219.
As for GCGUGGAACCGGACAUCAATT against TPSD1, the median seed-adjusted z-score was 0.0848.
The same measure for GGUAAGGCCUUAUAAUGUATT against KHK: 0; for GCCCAACAAGUGUACGUUUTT against GLIS3: -0.00906.
As for GCAAGGUUUAAUGAACAAATT against GTF2E1, the figure is 1.76 (active); as for AAAGCACAGUGUUAAAUGATT against TAC1, 0.0499.
With GAACAACCCUAACCCAAGATT against ITGAM, the median seed-adjusted z-score was -1.56 (active).
As for GGACAAAGCAUUGACAAUUTT against KCNJ13, the figure is 0.327.
As for GGAAGAGGAGUAGACCUUATT against RAB5A, the figure is 0.244; as for UCCUAACCUCAGAAACUGATT against CAPS, -1.25 (active); as for GGACGACUGCAGCAAGUUUTT against ATP2A3, -0.28.
For CAAGACCGAGAGAACAAUATT against ENOX1, the median seed-adjusted z-score is 0.0694.
Turning to CCCAAUCAGUAAGAACCAATT against CEACAM1, the median seed-adjusted z-score was -0.211.
The same measure for GUUAAUCACAUACACCAAATT against GPR22: 0.705.
On to CCAUUGUCUUCCACCGAAATT against RAN, for which the median seed-adjusted z-score was -3.09 (active).
The same measure for GCUUGAAGAGUUUGGCUGGTT against DUSP15: 0; for CCGUCAAAGUGAUCAACAATT against IKZF3: 0.0181; for CAAAUUGCCUCGUCAAAGATT against DNTT: 0.316.
As for UGCGUUUUCUGAUAACUCATT against PTP4A2, the figure is -1.45 (active); as for GCGAGGCUGUUAACCCUUATT against PRKCQ, 0.692; as for GCACUCUUCUCAUUCACGATT against ATP1B3, -0.225.
In the case of ACAGUUCUCUAUGACCUCATT against PLA2G4E, the median seed-adjusted z-score is 0.266.
Regarding GCUGUGCCUUAUAACCGAATT against LRRK2, the median seed-adjusted z-score is -0.671.
The same measure for CCUCAAUACUCCGCAAAUATT against NMNAT2: -1.58 (active); for GAGAUUACAUAAACGGAGATT against PARP11: 0.192; for GCAUGCCCAUGAACAAAAATT against B3GNT1: 0.0931.
As for AGCAAAGUGUUCUACCUGATT against YWHAG, the figure is 1.98 (active); as for GGCUGAAUUAUGACCGGAATT against PPFIA4, 0.0399; as for CAGUGACCUGCUUCCCUCATT against PROP1, 0.303.
For CAUUCUAUGGGAUACCCUATT against SYT4, the median seed-adjusted z-score is -0.354.
The same measure for UGGUGUCGCUGGAGAAGUATT against GPX7: -0.971; for AGUUCUUCCUAAUCCGAGATT against DOLPP1: 0.00977; for AGAUGUUCUUAAGACCAAATT against PACSIN2: 0.73.
As for GCUUCUACCUUUACACGGATT against PDE1A, the figure is 0; as for GGGUGAAGUCUCUCAAGAATT against LLGL1, -1.13 (active); as for GGAUGAUUUAGAAUUGUCATT against ATP6V0C, -0.389.
As for UGAGAAUUGUGGAUCCGGATT against CSTF2, the median seed-adjusted z-score was 0.586.
As for GAGAUGCUGUGAGUAGGUATT against TTC9C, the median seed-adjusted z-score was -0.571.
As for CCCUCGAGCAUGUUCCAAATT against PRPF6, the figure is -1.06 (active).
Turning to GGAUCUACGUGUACGUCAATT against LPAR3, the median seed-adjusted z-score is -0.3.
The same measure for GGAUGCACUUCUAAACUCATT against AKR1D1: 0.211.
CGAGAGUAAUUUGAAGAAUTT against SIGMAR1: the median seed-adjusted z-score was -1.4 (active).
The same measure for GGGAUGAUUCAGACAAACATT against ZC3HAV1: 0.522.
Take AUAUAACACUUCUACUCUUTT against CMA1: the median seed-adjusted z-score is -0.0475.
The same measure for GCUAACUACCAAGUCCUAATT against SLC8A1: 0.221; for GCCUCCUACUACUUCCGUUTT against SLC6A8: -0.0673.
As for GGAUUGAAGGUGUUCACUATT against PZP, the figure is -0.878; as for GGUUGUUAGUGGAUCAUCATT against FBXW11, 0.206.
The same measure for UGCUGACCUCGUUACCUUUTT against UCP3: 1.23 (active); for GAAGGAUCUCAAACUCGAATT against NECAB1: 0.0268.
With CAGGUACCGUCAUCACAUUTT against PCDHA7, the median seed-adjusted z-score was 0.552.
As for CAAUCAAAGGGAAACUUGATT against TPT1, the median seed-adjusted z-score is 0.236.
The same measure for GACAAGACGUGGUCAAGAATT against BCL2L13: 0.311; for GCAGAUACAUUGAUCGCAUTT against PRPF8: -1.54 (active).
The same measure for CGCUCUCUUCACUUACGAATT against MYO10: 0.8; for GGCGAAAAAUUGCUACCGATT against PSMC2: -1.96 (active); for CUUAACCUGUGGAAUCGAATT against NIPA2: -0.103.
Consider GGAUGUUUUCGAAACGCAUTT against BRDT, for which the median seed-adjusted z-score was -0.357.
GAAACUGGACAGUAAGAAATT against HDAC4: the median seed-adjusted z-score is -0.0988.
As for CCGUCAUGCACUUACCUUUTT against ADCY9, the figure is 0.269; as for GGAGCAGUAUUGACAACAATT against NUFIP1, -0.673.
With GACGGCCUCUAUUACCUCUTT against LTB, the median seed-adjusted z-score is 0.646.
Turning to GGAAAUUACGGCUACAGAATT against AP1S3, the median seed-adjusted z-score was 0.153.
As for AGCCCAAGGUGGAACAAUCTT against CREM, the figure is -2.37 (active); as for GGAGUGAUGAUAACGAGGATT against LATS1, 0.
For GAAUCACUCUUUGACAACATT against SLC2A13, the median seed-adjusted z-score is -0.0451.
The same measure for CAGUCUUUAUGCAAUGGAATT against TYR: 0.131; for GGACCACAGACAUAGUAGATT against NCOA5: 0.947; for GGAUGCGUUUUCUGACAAATT against GPR149: -0.186.
As for GGAACAAAAGGAUCGAAUATT against CLSTN3, the figure is 0; as for AAACACCGCUGUUCCGUAATT against MED8, -1.61 (active); as for CCACUGUUGGAAUUAAAGATT against AOAH, -0.123.
For GGAUCAAGCUCACAAGGGATT against WDR36, the median seed-adjusted z-score was 0.00836.
With GAAGGAUUAGAAACCGCAATT against RNF144, the median seed-adjusted z-score was 0.0938.
Consider GUUUCGAGAUUGUUGCUAUTT against CCNL1, for which the median seed-adjusted z-score was -1.26 (active).
On to GGCUGUAUGAGCACCGUUATT against TGIF1, for which the median seed-adjusted z-score is 0.303.
As for GUUUGCAUGUGACAAUGGATT against PPTC7, the figure is 0.49; as for CCGUUUUGGUGAGUCAACATT against RANBP2, 1.53 (active); as for GGAGCAAAACAGAUCUUGATT against PINX1, 0.11.
As for CGACUACCCAUACUCUCCATT against CDC34, the figure is 0; as for CUACCGAGAUUUUAGAUGATT against POLE, -1.55 (active); as for GAAAUUGACAUGUUGGAUATT against ANXA4, -0.0932.
The same measure for CAGUGGGAACGACAACUUUTT against HNRPA1P4: -0.906.
GAGACUCUGUGGACGUAAATT against ZNF101: the median seed-adjusted z-score is 0.336.
In the case of GGACAUUGCUGAUCGCUUUTT against DMC1, the median seed-adjusted z-score was -0.00876.
Regarding GCAGCUACAGGUCAUCUCATT against DGAT2, the median seed-adjusted z-score was 0.195.
In the case of GGUGGUCUCUUUAUAAUGATT against PHAX, the median seed-adjusted z-score is -0.0716.
As for GAACUAUCAGAGCAGUUUUTT against LONP2, the figure is 1.52 (active); as for GCAAGGACCCAACAACCAATT against TTC9, -0.173; as for GGACCAUCCAGCUUCUGGATT against GALE, -0.153.
GGACCCAAUCAACUCAAUATT against SS18: the median seed-adjusted z-score is 0.34.
As to CAUCGGCUAUGACAACAUUTT against PSTPIP2, the median seed-adjusted z-score is 0.0136.
As for GCACUGUCUACAUCCCUGATT against RHCG, the median seed-adjusted z-score is 0.375.
Consider CCGGAGAAGUUCAACAGCATT against DGKA, for which the median seed-adjusted z-score is -1.36 (active).
CACUGACUCGGAAACUGCATT against IGF2BP3: the median seed-adjusted z-score was -0.636.
As for CAAACGGGCUCAUCAUAAUTT against MAX, the median seed-adjusted z-score was 0.0949.
On to ACGGUUCGCUGAAAAAGAATT against PITX3, for which the median seed-adjusted z-score is 0.
Take CCCAGUUCCUAGACUGUAUTT against MTMR8: the median seed-adjusted z-score was -0.416.
For the sequence CGGUGGGAUGGGAACGAAATT against DRAP1, the median seed-adjusted z-score was 1.08 (active).
As for GAAUCCUGAUGGGUAUGAATT against CPD, the figure is -0.198.
Turning to GGGACACGCUAAAAGGAGATT against GNB4, the median seed-adjusted z-score was 0.015.
The same measure for ACUCCUACAUGUACAUUCUTT against KCNE3: -1.33 (active).
The same measure for GGCUUAUGGAGAUAUGAAUTT against PPFIA2: 0.176.
